Data on 39 compounds can be found in ChEMBL document CHEMBL3988442, “University of Dundee, Small-Polar-MMV Screening Library” (2021).

The target of assay [1] is T1, Aspartate--tRNA(Asp/Asn) ligase (Mycobacterium tuberculosis (strain ATCC 25618 / H37Rv)) (UniProt P9WFW3). Further: in the data most compounds retested in dose-response had high values.
T1 sequence (whole entry): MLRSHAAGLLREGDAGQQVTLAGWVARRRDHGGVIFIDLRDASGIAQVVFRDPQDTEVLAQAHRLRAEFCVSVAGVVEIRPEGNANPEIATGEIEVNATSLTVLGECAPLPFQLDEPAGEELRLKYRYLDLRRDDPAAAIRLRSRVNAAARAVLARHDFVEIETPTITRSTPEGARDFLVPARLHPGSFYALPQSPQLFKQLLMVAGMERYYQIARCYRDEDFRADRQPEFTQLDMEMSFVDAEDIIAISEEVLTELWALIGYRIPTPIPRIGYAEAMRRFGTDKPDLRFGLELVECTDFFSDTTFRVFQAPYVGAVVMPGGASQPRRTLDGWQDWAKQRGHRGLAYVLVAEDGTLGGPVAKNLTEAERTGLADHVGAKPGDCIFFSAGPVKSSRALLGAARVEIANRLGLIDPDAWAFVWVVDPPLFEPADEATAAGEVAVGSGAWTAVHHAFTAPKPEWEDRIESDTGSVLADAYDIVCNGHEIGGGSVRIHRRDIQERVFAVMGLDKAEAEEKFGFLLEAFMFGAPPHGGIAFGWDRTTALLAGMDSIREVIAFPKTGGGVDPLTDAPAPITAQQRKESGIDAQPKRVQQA
In words: Assay for Asp RNA synthetase-1 from Mycobacterium tuberculosis. It counts as functional. Further details: scale not given: direction of the effect not stated beside the values. The following applies: 30 µM.

The target of assay [2] is Shiga toxin 2 (Escherichia coli O157:H7) (UniProt P09385+P09386). The experiment in a line: E. coli 0.157:H7 Shiga Toxin SOP - stx2 screening assay. In kind it is functional. Further details: scale not given: direction of the effect not stated beside the values. The following applies: 30 µM.

For the compound `Cc1cc(C)c2nc(CN3CC[C@@H](O)C3)cc(O)c2c1`, the values for the Percent Effect in assay [1] and in assay [2] were 3.16% and 7.54%, respectively.
The matching figures for `COC(=O)c1sccc1NC(=O)C1CCCN1C(=O)c1ccco1` (stereo not drawn): -0.808% and -12.3%.
Regarding `Cc1cc(CN2CCN(C(=O)NCc3ccc(C)s3)CC2)no1`, the Percent Effect in assay [1] is -8.25%; in assay [2] it was 0.0703%.
Turning to `Cc1noc(C(C)C)c1C(=O)N1CCOCC1CC(=O)c1ccco1` (stereo not drawn), the figures for the Percent Effect in assay [1] and in assay [2] were 2.61% and -4.27%, respectively.
Consider `COC(=O)c1cccn1C1CCN(C(=O)c2cc(F)ccc2F)CC1`, for which the Percent Effect in assay [1] stood at 1.88%; in assay [2] it was 19.6%.
As to `CCS(=O)(=O)N1CCC[C@]2(C(=O)N(C)C)CN(c3ncccn3)C[C@@H]2C1`, the Percent Effect was 2.53% in assay [1] and -34.5% in assay [2].
Turning to `O=C(COCc1ccccc1)N1CCCC(n2cncn2)C1` (stereo not drawn), the Percent Effect in assay [1] was -3.66%; in assay [2], 22.6%.
Take `c1csc(-c2nc(CN3CCOC(Cn4cncn4)C3)cs2)c1` (stereo not drawn): the Percent Effect in assay [1] was -6.66%; in assay [2], 31.4%.
Regarding `Cc1ccc(F)c(-n2nnc(C(=O)O)c2-c2ccncc2)c1`, the results for the Percent Effect in assay [1] and in assay [2] were 6.35% and -7.89%, respectively.
Take `CC(=O)N1CCCC(Cc2cncc(Br)c2)CC1` (stereo not drawn): the Percent Effect was -0.223% in assay [1] and -11% in assay [2].
The matching figures for `Cc1nc(CN(C)C2CCN(Cc3ccno3)C2)no1` (stereo not drawn): -4.76% and -31.6%.
In the case of `O=C(c1cc(Cl)cc(Cl)c1)N1CCN(c2nccs2)CC1`, the Percent Effect was -0.345% in assay [1] and -14.9% in assay [2].
`O=C1CCCc2cc(-c3csc(CCN4CCOC4=O)n3)ccc2N1`: the values for the Percent Effect in assay [1] and in assay [2] were -6.83% and -35.7%, respectively.
`Cc1n[nH]c(C2CN(CC(=O)NCCc3ccsc3)CCO2)n1` (stereo not drawn): the Percent Effect in assay [1] is -3.33%; in assay [2], 7.26%.
For the compound `c1ncn(CC2CCCN2Cc2cn3ccsc3n2)n1` (stereo not drawn), the Percent Effect in assay [1] is -3.37%; in assay [2], -3.31%.
For `Cc1csc2c(=O)n3c(nc12)CCN(C(=O)c1cccnc1)CC3` the same measures were -0.521% and 6.12%.
With `Cc1cc(NC(=O)NCCc2cccs2)n(C)n1`, the results for the Percent Effect in assay [1] and in assay [2] were 1.39% and -38.4%, respectively.
Consider `Cc1ccc(-c2cn[nH]c2C2CCCN(c3nccc(N)n3)C2)cc1` (stereo not drawn), for which the results for the Percent Effect in assay [1] and in assay [2] were 2.79% and -37.9%, respectively.
For the compound `COc1nn(C)c2c1CCCN(C(=O)c1cc[nH]n1)C2`, the Percent Effect was 0.229% in assay [1] and -2.49% in assay [2].
Consider `CC(C)(C)c1nnc(CN2CCCC(c3cc(C(N)=O)[nH]n3)C2)o1` (stereo not drawn), for which the values for the Percent Effect in assay [1] and in assay [2] were -0.781% and 19.9%, respectively.
For `Cc1cc(C(=O)NCc2ccc(N3CCCC(C(N)=O)C3)cc2)no1` (stereo not drawn), the Percent Effect in assay [1] is -6.8%; in assay [2], -3.03%.
The matching figures for `CC(C)CNC(=O)c1ccc2nnc(C3CCN(S(C)(=O)=O)C3)n2c1` (stereo not drawn): 3.22% and 3.22%.
For `CS(=O)(=O)NCC1CCCN(C(=O)COCC(F)(F)F)C1` (stereo not drawn) the same measures were -4.43% and -24%.
Take `CC(O)CN1CCN(Cc2cccc(C(=O)N(C)C)c2)CC1` (stereo not drawn): the Percent Effect is -6.5% in assay [1] and -1.9% in assay [2].
Regarding `Cc1nc(C2CCCN2C(=O)c2cc3c(s2)CCCC3)no1` (stereo not drawn), the figures for the Percent Effect in assay [1] and in assay [2] were -1.23% and 23.4%, respectively.
Turning to `CN(CCCc1cnn(C)c1)C(=O)C1CCOC1` (stereo not drawn), the Percent Effect in assay [1] is 5.2%; in assay [2], -36.5%.
Regarding `Cc1cnn(CC2CN(CCS(=O)(=O)c3ccccc3)CCO2)c1` (stereo not drawn), the Percent Effect was -0.24% in assay [1] and 0.99% in assay [2].
In the case of `CN(C)c1ccc(CC(=O)N[C@@H]2CCNC[C@H]2O)cc1`, the Percent Effect in assay [1] was determined as 3.77%; in assay [2], 1.28%.
Consider `CN1CCCC1CNC(=O)CCCOc1ccc(F)cc1` (stereo not drawn), for which the Percent Effect is -1.43% in assay [1] and 1.57% in assay [2].
For `COC(=O)C1CCN(C(=O)c2ccc(NS(C)(=O)=O)c(C)c2)CC1` the same measures were -2.94% and -1.7%.
For the compound `Cc1nnc(NC(=O)NC2CCOc3ccccc32)s1` (stereo not drawn), the Percent Effect in assay [1] was 1.16%; in assay [2] it was -1.42%.
For `CNS(=O)(=O)Cc1ccc(CNC(=O)c2cccc(C)n2)cc1` the same measures were -1.85% and -5.04%.
In the case of `Cc1nc(CN2C(=O)COC3(CCN(Cc4ccco4)CC3)C2C)cs1` (stereo not drawn), the figures for the Percent Effect in assay [1] and in assay [2] were -2.99% and -19.9%, respectively.
For `Cc1cccc(N2CCC(NC(=O)CCCc3cccs3)CC2)n1` the same measures were 8.77% and -2%.
As for `COCCc1noc(CN2CCN(CC(O)c3ccccc3)CC2)n1` (stereo not drawn), the Percent Effect in assay [1] is -1.47%; in assay [2], 4.32%.
The matching figures for `CN(Cc1ccon1)C(=O)C1CC(=O)N(Cc2ccncc2)C1` (stereo not drawn): 5.91% and 6.22%.
For the compound `Cc1ccccc1NS(=O)(=O)c1cc2c(c(C(=O)O)c1)OCCO2`, the Percent Effect in assay [1] is -0.815%; in assay [2] it was 29.1%.
The matching figures for `COC(=O)CN(C)C1CCc2ccccc21` (stereo not drawn): -6.57% and 28.1%.
For `Cc1nc(NC2CCCC2)cc(C2CCN2C(=O)c2ccccc2)n1` (stereo not drawn) the same measures were -4.99% and -18.1%.
